Sampled rows, rich in hits. Any-hit rate of the full collection: about 11%.
Tau ThT inhib – tau fibrillization inhibition (ThT binding). actives 2.1% (n = 270,000). P10636. recombinant tau K18 P301L, heparin-induced fibrillization, ThT fluorescence. AID 1460. Potency, µM (titrated, usually from 57.4 µM), inactives show top-dose activity, negative = inhibition, actives largely listed as inhibitors; note: potency is the fitted concentration of half-maximal effect; nearly all actives have a fitted effect of over 55% in size
Target sequence (P10636 561-689 P618L limits assumed): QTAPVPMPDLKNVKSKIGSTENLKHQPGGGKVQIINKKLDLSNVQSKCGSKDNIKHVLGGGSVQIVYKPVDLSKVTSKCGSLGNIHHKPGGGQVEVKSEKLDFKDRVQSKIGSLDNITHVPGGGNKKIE
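ThT emission at 510 nm, taken 1 hr after adding 30 uM dye, quantifies aggregates formed when 20 uM heparin acts on human tau K18 P301L for 6 hr at 37 C.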
Tau FP inhib – inhibitors of human tau fibril formation. K18 P301L tau heparin fibrillization, Alexa594 FP, 6 h. Potency, µM (doses to about 57.7 µM), inactives show at the top dose activity, negative = inhibition, hits mostly inhibitors. actives 0.39% (n = 280,000). AID 1468; note: potency is the fitted concentration of half-maximal effect; nearly all actives have a fitted effect of over 55% in size
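K18 P301L tau (15 uM unlabeled/0.24 uM Alexa 594-labeled, final) + compound + heparin 20 uM final; 100 mM NaOAc pH 7; 6 hr 37 C; ThT 30 uM final added, 1 hr RT; FP ex 555/em 632 nm.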
Coupling enz – counter-screen for Giardia aldolase inhibitors: coupling enzyme system; activity change, negative = inhibition, % at 58.2 µM, hits read low; AID 2472; coupling enzyme system counterscreen, AmpLite Red fluorescence; actives 0.67% (n = 290,000); in the data active = activity change below about -30%
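Final compound at 57.5 uM, incubated 10 min at RT with coupling enzyme reagent (glyceraldehyde-3-phosphate), then 20 min with substrate and AmpLite Red detection. Fluorescence read at 525/598 nm; tests interference with the coupling assay, not aldolase inhibition.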
G9a block – G9a (human) methyltransferase inhibition | G9a H3K9 monomethylation, AlphaScreen, 2 h | Potency, µM (top dose mostly 102 µM), inactives show at the highest dose activity, negative = inhibition, usual class: inhibitors | actives 8.8% (n = 350,000); note: potency is the fitted concentration of half-maximal effect; nearly all actives have a fitted effect of over 75% in size
Target sequence (Q96KQ7 913-1193 limits assumed): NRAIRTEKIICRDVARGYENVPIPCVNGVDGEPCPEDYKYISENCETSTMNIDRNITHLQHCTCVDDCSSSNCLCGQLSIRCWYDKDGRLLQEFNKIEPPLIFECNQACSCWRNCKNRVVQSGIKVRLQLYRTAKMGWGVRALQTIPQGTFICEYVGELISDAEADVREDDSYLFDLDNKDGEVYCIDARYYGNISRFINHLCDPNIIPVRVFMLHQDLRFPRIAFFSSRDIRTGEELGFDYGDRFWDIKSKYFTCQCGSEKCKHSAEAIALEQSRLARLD
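Chemiluminescent proximity detection of H3K9 monomethylation, read after 10 min bead incubation in the dark. Reaction: 20 nM G9a, 500 nM biotin-H3K9 peptide, 20 uM SAM cofactor, 2 h, room temperature, following 15 min enzyme-compound preincubation.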
Sfp inh – blocks B. subtilis Sfp PPTase activity; AID 1490; actives 3.5% (n = 310,000); Potency, µM, without a hit: largest response in the series, negative = inhibition, most hits filed as inhibitors; Biochemical Sfp PPTase activity, qHTS;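 note: the enzyme is Sfp with the accession as filed and its product quenches rhodamine fluorescence; potency is the fitted concentration of half-maximal effect; 0% = enzyme reaction without inhibitor and -100% = no enzyme wells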
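Compounds were incubated with enzyme (final 15 nM) for 15 min at room temperature before substrate addition started the reaction. Fluorescence at 525 nm excitation, 598 nm emission was recorded immediately and after 30 minutes.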
Tau fluor counter – counter-screen for tau fibril formation inhibitors. tau K18 P301L Alexa594 fluorescence, heparin fibrillization. Potency, µM (highest dose often 57.7 µM), for the others: top-dose activity change, negative = decrease. actives 0.93% (n = 280,000); note: potency is the fitted concentration of half-maximal effect; nearly all actives have a fitted effect of over 55% in size
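Human tau K18 P301L (15 uM unlabeled, 0.24 uM Alexa 594-labeled) in 100 mM sodium acetate pH 7 with 20 uM heparin, 6 hr at 37 C. ThT 30 uM added, 1 hr ambient; Alexa 594 FP and total fluorescence read at 555/632 nm.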
Starred values were filed as active, the others as inactive; u = inconclusive; x = no result shown; [ ] = another dose, or the depositor's remark. Unless noted, calls come from the whole dose curve; as a rule, active = well fitted curve in the direction sought with a large enough effect; inconclusive = small, poorly fitted or top-dose-only effect, or another doubt; inactive = no such curve, though single readings can be large; an effect the other way counts as inactive or inconclusive. Unless noted, % is set by controls: 0 for no effect and ±100 for the full control effect.

SMILES | Tau ThT inhib | Tau FP inhib | Coupling enz | G9a block | Sfp inh | Tau fluor counter
C=C1C(=O)[C@@]23[C@H](O)C[C@@H]4C(C)(C)CC[C@H](O)[C@@]4(C)[C@@H]2CC[C@@H]1[C@H]3O | u | 1% | 6 | -8% | -5% | -3%
COc1ccc(CNc2ncnc3c2[nH]c2ccccc23)cc1 | u | 0% | -1 | 50µM* | -24% | 20µM*[quencher]
COc1ccc(CCNC(=O)CN2C(=O)COc3ccccc32)cc1OC | -12% | -2% | x | 9%[59 µM] | x | -21%
CCOc1ccc(Br)cc1CNc1ccc2c(c1)OCCO2 | u | 13% | -2 | -138%[59 µM] | 0% | u
CCCCNc1nc(C#N)nc(Nc2ccccc2)n1 | x | x | 0 | x | x | x
O=C(O)c1cccc(S(=O)(=O)N2CCN(Cc3ccc4c(c3)OCO4)CC2)c1 | x | x | 6 | -10% | 7% | x
COc1ccc(OCC(=O)Nc2ccc(S(=O)(=O)N3CCCC3)cc2)cc1 | x | x | 0 | 4% | 10% | x
CCOc1ccc(CNC(=O)CCCn2c(=O)c3cccn3c3cccnc32)cc1 | 1% | -1% | x | 8%[59 µM] | x | -7%
CCCCN(CC)CCCNC(=O)C1CCCN(c2ncnc3c2nc2n3CCCCC2)C1 (stereo unspecified) | -2% | -5% | x | -2%[59 µM] | x | -5%
C[C@H](NC(=O)c1nc[nH]c1C(=O)N[C@@H](Cc1ccccc1)C(=O)OCc1ccccc1)C(=O)OCc1ccccc1 | x | x | -7 | x | 2% | x
CC[C@@H]1C(c2ccccc2)=NN(c2ccc(Br)cc2)[C@H]1C(=O)N1CCOC1=O | u | 11%[81.3 µM] | -8 | 119%[59 µM] | 12% | 7.9µM*[quencher]
N#CCCn1c(=O)c(-c2ccc(Cl)cc2)nc2cnc(Oc3ccccc3)nc21 | x | x | 3 | 2%[0.501 µM] | 23% | x
CCOc1ccc2nc(SC3CC(=O)N(c4ccc(OC)cc4OC)C3=O)sc2c1 (stereo unspecified) | u | 8% | -2 | 32µM* | -1% | -8%
COc1ccc(Nc2nc(NN)nc(C)c2[N+](=O)[O-])cc1 | 14µM* | -7% | -4 | u | 2% | u
CCOc1cc(/C=C2\SC(=O)N=C2N)ccc1O | u | 11% | 0 | -20%[59 µM] | -1% | -25%
COc1cccc(-c2nnc(SCC(N)=O)n2-c2ccc(Cl)cc2)c1 | -6% | 0% | 4 | 28µM* | 5% | -3%
FC(F)Sc1nc(-c2ccccc2)c(-c2ccccc2)n1C(F)F | -12% | -13% | 9 | 35µM* | 0% | -22%
Cc1sc(NC(=O)c2sc3nc4c(C)cccc4cc3c2N)c(C#N)c1C | 16µM* | -8% | -7 | -89%[2.33 µM] | u | u
CCc1ccccc1NC(=O)Nc1ccc(F)cc1 | -7% | 1% | 3 | x | 15% | -9%
CCOc1ccccc1CN1C(=O)c2ccccc2C1C(=O)NC1CCCCCC1 (stereo unspecified) | -15% | 3% | x | -40%[59 µM] | x | -4%
NS(=O)(=O)c1ccc(N=Nc2ccc(O)c3ncccc23)cc1 | x | x | -4 | 50µM* | -21% | x
Cc1ccc(C)n1-c1nc(=S)[nH][nH]1 | -13% | 0% | -29 | 1.3µM* | 14µM* | -1%
O=C(Cc1nc2ccccc2[nH]1)c1ccc([N+](=O)[O-])cc1 | 16µM* | u | 0 | 45µM* | 16µM* | u
CCN(CC)c1ccc(/C=N/NC(=O)c2ccc3nc[nH]c3c2)c(O)c1 | x | 3% | -7 | u | -14% | 14µM*[quencher]
COc1ccc(NC2=C3CC(C)CC=C3N(c3ccc(OC)cc3)C2=O)cc1 (stereo unspecified) | u | -1% | -2 | u | 7% | -25%
SMILES | Tau ThT inhib | Tau FP inhib | Coupling enz | G9a block | Sfp inh | Tau fluor counter
COc1ccc(N2CCN(CCNC(=O)CCS(=O)(=O)c3cccc4nsnc34)CC2)cc1 | -11% | 4% | -4 | 45µM* | -9% | -4%
COC(=O)C(CO)Nc1ncnc2onc(-c3ccc(F)cc3)c12 (stereo unspecified) | x | x | 3 | 8% | 21% | x
O=C(CNCc1ccc(Cl)cc1)Nc1ccc(C(=O)N2CCCCCC2)cc1 | x | x | 4 | 7.9µM* | -21% | x
Cc1ccc(NC(=O)CN2C(=O)C(C)(C)c3ccccc32)cc1 | -4% | 5% | x | 0%[59 µM] | x | -5%
C/C(CCN1CCCc2nc(C)c(C)cc21)=N\OC[C@@H](O)[C@@H]1O[C@@H]2OC(C)(C)O[C@@H]2[C@H]1O | -9%[11.5 µM] | 10%[11.6 µM] | 1 | x | 14% | -3%[11.6 µM]
COc1ccc(NC(=O)c2cccc(N3CCCS3(=O)=O)c2)cc1OC | 3% | 2% | x | -4%[59 µM] | x | 0%

Screening data: PubChem BioAssay, National Center for Advancing Translational Sciences (NCATS)
